The term AC50 denotes the midpoint of the concentration-response curve, whichever way the signal moves.

Experiment [1] has as its target Paired box protein Pax-6 (Homo sapiens) (UniProt P26367). Description: ATG_Pax6_CIS: Attagene CIS-FACTORIAL HepG2 Assay for human Paired Box 6 (PAX6) (AID 2282956). The conditions noted are these: HepG2 CIS-FACTORIAL PAX6 reporter transcription, RNA readout; actives raise or lower the signal. In a few lines:
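Multiplexed cis-reporter HepG2 system; 24 h treatment; reporter mRNA read by RT-PCR/CE fluorescence; bidirectional fit vs DMSO.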

Experiment [2] can be described thus: ATG_PXRE_CIS: Attagene CIS-FACTORIAL HepG2 Assay for human Pregnane X Receptor Element (PXRE) (AID 2282957). Conditions: HepG2 Attagene CIS-FACTORIAL PXRE reporter, mRNA; actives raise or lower the signal. The method in brief:
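Multiplexed cis-reporter assay in transiently transfected human HepG2 cells; 24 h chemical exposure. Reporter transcripts quantified by RT-PCR with fluorescent labeling and capillary electrophoresis.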

A short description of experiment [3]: ATG_PPRE_CIS: Attagene CIS-FACTORIAL HepG2 Assay for human Peroxisome Proliferator-activated Response Element (PPRE) (AID 2282958). Conditions: HepG2 PPRE cis-element reporter, Attagene transcription factor profiling; actives raise or lower the signal. In a few lines: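 Multiplexed reporter transcription units under cis-regulatory promoters were transfected into HepG2 cells to capture endogenous factor activity. A 24 h incubation preceded RNA isolation and fluorescent RT-PCR fragment analysis.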

A short description of experiment [4]: ATG_RORE_CIS: Attagene CIS-FACTORIAL HepG2 Assay for human RAR-related Orphan Receptor Element (RORE) (AID 2282959). Conditions: HepG2 Attagene cis-factorial RORE reporter, mRNA; actives raise or lower the signal. The method in brief: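 Fluorescence intensity of reporter-specific cDNA fragments, separated by capillary electrophoresis, gives the signal. Source: HepG2 liver cells transiently transfected with cis-element reporters and exposed 24 h; DMSO-normalized bidirectional fit.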

Experiment [5] can be described thus: ATG_Sox_CIS: Attagene CIS-FACTORIAL HepG2 Assay for human SRY-box transcription factor (SOX) (AID 2282960). Conditions: HepG2 Attagene cis-factorial SOX reporter, mRNA; actives raise or lower the signal. The method in brief: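 After 24 h of chemical treatment, transfected HepG2 reporter cells are lysed for total RNA. Transcript levels come from RT-PCR with labelled primer extension and capillary electrophoresis, analysed bidirectionally versus DMSO.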

The target in experiment [6] is Transcription factor Sp1 (Homo sapiens) (UniProt P08047). Description: ATG_Sp1_CIS: Attagene CIS-FACTORIAL HepG2 Assay for human Specificity Protein 1 (Sp1) (AID 2282961). The conditions noted are these: HepG2 Sp1 cis-reporter transcription, actives raise or lower the signal. The method in brief:
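Sp1-driven reporter mRNA, read as capillary electrophoresis fluorescence after RT-PCR, in transiently transfected HepG2 cells dosed for 24 h; signal change in either direction relative to DMSO.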

Experiment [7] is described as follows: ATG_SREBP_CIS: Attagene CIS-FACTORIAL HepG2 Assay for human Sterol Regulatory Element Binding (SREBP) (AID 2282962). The conditions noted are these: HepG2 Attagene cis-factorial SREBP reporter, mRNA; actives raise or lower the signal. In a few lines: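 mRNA induction of transfected cis-promoter reporters in HepG2 cells, 24 h post-dose. Detection: RT-PCR with 6-FAM-labelled products, HpaI digest, capillary electrophoresis. DMSO served as negative control and baseline.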

In experiment [8] the target is Signal transducer and activator of transcription 3 (Homo sapiens) (UniProt P40763). Nature of the experiment: ATG_STAT3_CIS: Attagene CIS-FACTORIAL HepG2 Assay for human Signal Transducer and Activator of Transcription 3 (STAT3) (AID 2282963). Conditions: HepG2, Attagene cis-factorial STAT3 reporter transcription; actives raise or lower the signal. The method in brief:
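Values derive from bidirectional fits relative to DMSO of reporter mRNA levels, measured by RT-PCR with capillary electrophoresis, in HepG2 cells carrying transiently transfected cis-regulated reporter units and exposed 24 h.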

The nature of experiment [9]: ATG_TA_CIS: Attagene CIS-FACTORIAL HepG2 Assay for human TA Basal Promoter (AID 2282964). The conditions noted are these: HepG2 Attagene CIS-factorial TA basal promoter reporter; actives raise or lower the signal. In a few lines:
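HepG2 cells transiently transfected with multiple reporter units under cis promoter elements, reporting endogenous transcription factor activity; this endpoint tracks the TA basal promoter as background control. Reporter mRNA after 24 h dosing measured by RT-PCR/capillary electrophoresis; bidirectional fits versus DMSO.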

A short description of experiment [10]: ATG_TCF_b_cat_CIS: Attagene CIS-FACTORIAL HepG2 Assay for human T-Cell-Factor with beta-catenin (TCF/b-cat) (AID 2282965). Conditions: HepG2 TCF/beta-catenin cis-reporter transcription, actives raise or lower the signal. In a few lines: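 HepG2 cells transiently transfected with cis-promoter-driven multiplexed reporter units; reporter mRNA measured 24 h after dosing by RT-PCR, FAM labelling, HpaI digestion and capillary electrophoresis. Bidirectional fitting relative to DMSO baseline.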

Each structure is given as a SMILES string. Active and inactive are the calls of the source. Rule for the calls: active = hit-call score of the fitted dose curve at least 0.9, where 1 is the maximum; inactive = score below 0.9.

Signal transducer and activator of transcription 3 (Homo sapiens), sequence (P40763 whole entry, looked up): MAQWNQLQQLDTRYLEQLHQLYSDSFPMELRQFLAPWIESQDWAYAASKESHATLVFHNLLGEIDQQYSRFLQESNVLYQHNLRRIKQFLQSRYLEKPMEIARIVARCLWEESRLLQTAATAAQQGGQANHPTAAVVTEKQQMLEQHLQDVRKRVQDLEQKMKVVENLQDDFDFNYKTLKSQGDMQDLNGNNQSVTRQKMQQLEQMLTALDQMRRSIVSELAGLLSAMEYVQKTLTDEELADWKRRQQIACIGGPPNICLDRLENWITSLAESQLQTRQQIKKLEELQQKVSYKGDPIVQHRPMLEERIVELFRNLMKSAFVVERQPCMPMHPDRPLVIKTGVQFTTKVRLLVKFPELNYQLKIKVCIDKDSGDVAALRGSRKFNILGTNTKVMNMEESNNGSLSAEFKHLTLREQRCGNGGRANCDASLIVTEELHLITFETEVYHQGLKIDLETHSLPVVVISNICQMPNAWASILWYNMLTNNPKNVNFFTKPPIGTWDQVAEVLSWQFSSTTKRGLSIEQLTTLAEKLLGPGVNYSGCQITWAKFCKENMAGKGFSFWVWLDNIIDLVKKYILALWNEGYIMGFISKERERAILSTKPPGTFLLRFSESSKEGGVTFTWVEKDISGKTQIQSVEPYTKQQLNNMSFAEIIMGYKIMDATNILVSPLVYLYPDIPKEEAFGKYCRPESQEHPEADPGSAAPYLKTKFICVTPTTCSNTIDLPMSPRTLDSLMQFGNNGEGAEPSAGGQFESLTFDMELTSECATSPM
Transcription factor Sp1 (Homo sapiens), sequence (P08047 whole entry, looked up): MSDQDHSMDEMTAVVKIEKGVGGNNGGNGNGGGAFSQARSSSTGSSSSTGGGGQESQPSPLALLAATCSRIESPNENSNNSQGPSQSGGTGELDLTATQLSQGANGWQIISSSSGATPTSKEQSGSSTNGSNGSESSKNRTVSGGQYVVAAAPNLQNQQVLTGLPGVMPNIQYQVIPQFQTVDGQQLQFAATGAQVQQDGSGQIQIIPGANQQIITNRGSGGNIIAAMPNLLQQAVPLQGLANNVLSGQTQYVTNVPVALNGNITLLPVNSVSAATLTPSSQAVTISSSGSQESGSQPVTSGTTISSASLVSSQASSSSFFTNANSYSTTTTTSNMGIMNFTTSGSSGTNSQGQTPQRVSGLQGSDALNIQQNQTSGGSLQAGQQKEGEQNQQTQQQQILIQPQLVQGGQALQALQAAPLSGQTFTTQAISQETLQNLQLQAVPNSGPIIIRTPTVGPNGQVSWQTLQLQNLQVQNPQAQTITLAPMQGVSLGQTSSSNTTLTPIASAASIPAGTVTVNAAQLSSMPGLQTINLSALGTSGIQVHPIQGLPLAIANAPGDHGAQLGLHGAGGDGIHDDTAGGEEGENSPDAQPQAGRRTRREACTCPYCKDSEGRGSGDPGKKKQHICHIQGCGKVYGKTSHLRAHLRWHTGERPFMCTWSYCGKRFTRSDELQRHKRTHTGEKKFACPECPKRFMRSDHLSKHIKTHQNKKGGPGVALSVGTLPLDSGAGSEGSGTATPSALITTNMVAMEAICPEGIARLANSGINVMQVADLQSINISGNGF
Paired box protein Pax-6 (Homo sapiens), sequence (P26367 whole entry, looked up): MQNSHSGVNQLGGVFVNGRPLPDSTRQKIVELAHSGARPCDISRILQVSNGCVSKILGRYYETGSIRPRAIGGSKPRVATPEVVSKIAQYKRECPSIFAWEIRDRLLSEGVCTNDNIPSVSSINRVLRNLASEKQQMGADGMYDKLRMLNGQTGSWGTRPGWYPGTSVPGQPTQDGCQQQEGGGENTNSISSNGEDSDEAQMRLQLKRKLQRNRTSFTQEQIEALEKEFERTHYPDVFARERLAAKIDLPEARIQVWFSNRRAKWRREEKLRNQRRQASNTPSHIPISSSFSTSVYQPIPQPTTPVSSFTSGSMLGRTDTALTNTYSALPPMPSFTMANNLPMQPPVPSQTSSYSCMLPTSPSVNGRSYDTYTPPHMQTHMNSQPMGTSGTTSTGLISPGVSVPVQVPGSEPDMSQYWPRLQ

`O=C(F)C(F)(F)C(F)(F)C(F)(F)C(F)F`: the molecule was classed as inactive in [1], in [2], in experiment [3], in experiment [4], in experiment [5] and in experiment [6]. Besides, the molecule was classed as inactive in experiment [7], in [8], in experiment [9] and in experiment [10].
As for `O=C1OC(=O)c2cc(-c3ccc4c(c3)C(=O)OC4=O)ccc21`, the molecule was classed as inactive in [1], in experiment [2], in experiment [3], in experiment [4], in [5] and in experiment [6]. Also, the outcome in experiment [7], in [8], in experiment [9] and in [10] was inactive.
As to `c1ccc2c(c1)CCC2`, the molecule was called inactive in experiment [1], in [2], in [3], in experiment [4], in [5] and in experiment [6]. The molecule was called inactive in experiment [7], in experiment [8] and in experiment [10].
Consider `c1ccc(CNc2ncnc3c2ncn3C2CCCCO2)cc1` (configuration not stated), for which the outcome in experiment [1], in experiment [3], in experiment [4], in experiment [5], in experiment [6] and in [7] was inactive. The call in experiment [8] and in experiment [10] was inactive. Also, the AC50 in [2] is 4.73 µM (active).
`FC(F)(F)N1C(F)(F)C(F)(F)OC(F)(F)C1(F)F`: the molecule was classed as inactive in experiment [1], in [2], in [3], in experiment [4], in experiment [5] and in [6]. In addition, the outcome in experiment [7] and in [9] was inactive.
Turning to `CCCCCCCCCCCCCCCCCC[N+](C)(C)Cc1ccccc1`, the call in experiment [1], in experiment [2], in experiment [4], in experiment [6] and in [10] was inactive. Also, the AC50 in experiment [3] is 79.8 µM (active); in experiment [5], 12.4 µM (active); in experiment [7], 13.2 µM (active); in [8], 88.9 µM (active).
Consider `CCC1CO1` (configuration not stated), for which the molecule was called inactive in experiment [1], in experiment [2], in experiment [3], in experiment [4], in experiment [5] and in experiment [6]. Besides, the call in experiment [7], in experiment [8], in experiment [9] and in [10] was inactive.
For the molecule `Cc1ccccc1OCC(=O)O`, the molecule was classed as inactive in [1], in [2], in [3], in [4], in experiment [5] and in [6]. Further, the molecule was classed as inactive in experiment [7], in [8], in [9] and in experiment [10].
`CC(C)(O)C(=O)c1ccccc1`: the molecule was classed as inactive in experiment [1], in experiment [3], in [4], in experiment [5], in [6] and in experiment [7]. Besides, the call in experiment [8], in experiment [9] and in experiment [10] was inactive. Also, the half-maximal activity concentration (AC50) in experiment [2] is 36.2 µM (active).
Consider `O=CC(F)(F)C(F)(F)C(F)(F)C(F)F`, for which the result in [1], in [2], in [3], in experiment [4], in experiment [5] and in [6] was inactive. Further, the call in experiment [7], in experiment [8] and in [10] was inactive.
As to `FC(F)(F)C(F)(F)C(F)(F)Br`, the outcome in experiment [1], in experiment [2], in [3], in experiment [4], in [5] and in experiment [6] was inactive. For the same molecule, the molecule was classed as inactive in experiment [7], in [8] and in experiment [10].
`O=CC(F)(F)C(F)(F)C(F)(F)F`: the result in experiment [1], in [2], in experiment [3], in experiment [4], in experiment [5] and in experiment [6] was inactive. In addition, the molecule was classed as inactive in experiment [7], in experiment [8], in [9] and in [10].
Turning to `CCCCCCCCCCCCCC[n+]1ccccc1`, the AC50 in experiment [1] is 11.1 µM (active); in [2], 11.1 µM (active); in [7], 2.7 µM (active); in experiment [9], 8.99 µM (active). Further, the molecule was classed as inactive in [3], in [4], in [5], in experiment [6], in [8] and in experiment [10].
For `COCC1CCC(CO)CC1` (configuration not stated), the outcome in experiment [1], in experiment [2], in experiment [3], in [4], in [5] and in experiment [6] was inactive. Also, the call in experiment [7], in [8] and in experiment [10] was inactive.

(Values after PubChem BioAssay (EPA / NIEHS).)
